The full data set covers some 7,900 targets. This sample favours those with a hit. About 0.6% of all pairs of compound and target were hits.
Experiments:
Assay in all cases: log2 fold change, soluble protein after heating vs DMSO (PISA); higher = thermal stabilisation; K562 cells, 10 uM, 30 min; active = over 0.2 and 3.5 SD of the protein, either way, in both replicates (recomputed)
erlotinib = compound: C#Cc1cccc(Nc2ncnc3cc(OCCOC)c(OCCOC)cc23)c1 [erlotinib]
Method in brief: (§1)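 Soluble protein was quantified by TMTpro 16plex LC-MS/MS after channel sums were equalised. It was obtained as the supernatant after 21,000xg for 90 min from pooled aliquots of K562 cells (2×10^6 cells/mL, 10 μM compound, 30 min) heated for 3 min across 48°C-58°C and extracted in PBS with 0.5% NP-40 at 4°C. Thermal stability values are relative to control samples and come from duplicates. They are given as log2 fold changes.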

[1] = compound: C/C(=N\NC(=O)C1=CC(=CC=C1)S(=O)(=O)N2CCOCC2)/C3=C(C=CC(=C3)Cl)O
Method in brief: as §1

[2] = compound: C1=CC(=C(C=C1Cl)C2=NC3=NC=CN=C3C(=N2)NC4=CC=NC=C4)F
Method in brief: as §1

[3] = compound: C1=CC(=CC=C1C2=NC3=C(N2)C=C(C=C3)C(=O)N)OC4=CC=C(C=C4)Cl
Method in brief: as §1

[4] = compound: C1=CC2=C(C=CC(=C2)/C=C\3/C(=O)NC(=NCC4=CC=CS4)S3)N=C1
Method in brief: as §1

[5] = compound: C1=CC2=NC=CN=C2C=C1/C=C/3\C(=O)NC(=O)S3
Method in brief: as §1

[6] = compound: C1=CC=C(C=C1)C2=NC(=C(N2)C3=CC=NC=C3)C4=CC(=C(C=C4)Cl)O
Method in brief: as §1

[7] = compound: C1=CC=C2C(=C1)C3=NNC4=CC=CC(=C43)C2=O
Method in brief: as §1

ibrutinib = compound: C=CC(=O)N1CCC[C@@H](n2nc(-c3ccc(Oc4ccccc4)cc3)c3c(N)ncnc32)C1 [ibrutinib]
Method in brief: as §1

[8] = compound: CC(=O)c1cnc2ccc(-c3cc(Cl)c(O)c(Cl)c3)nc2c1N[C@H]1CC[C@H](CN(C)C)CC1
Method in brief: as §1

ralimetinib = compound: CC(C)(C)Cn1c(N)nc2ccc(-c3[nH]c(C(C)(C)C)nc3-c3ccc(F)cc3)nc21 [ralimetinib]
Method in brief: as §1

[9] = compound: CC(C)(O)CC(=O)NCCn1ccc2ncnc(Nc3ccc(Oc4cccc(C(F)(F)F)c4)c(Cl)c3)c21
Method in brief: as §1

[10] = compound: CC(C)C1=C2N=C(C=C(N2N=C1)NCC3=CC=CC=C3)NCCCCCCN
Method in brief: as §1

[11] = compound: CC(C)C[C@@H](C=O)NC(=O)[C@H](CC(C)C)NC(=O)[C@H](CC(C)C)NC(=O)OCc1ccccc1
Method in brief: as §1

[12] = compound: CC1=C(C(CC(=O)N1)C2=CC=C(C=C2)C(F)(F)F)C(=O)NC3=C(C=C4C(=C3)C=NN4)F
Method in brief: as §1

[13] = compound: C1CCN(C1)C(=O)NC2=CC=CC(=C2)NC3=NC=C(C(=N3)NCCC4=CN=CN4)Br
Method in brief: as §1

[14] = compound: C1CN(CCC1(CC2=CC=C(C=C2)Cl)N)C3=NC=NC4=C3C=CN4
Method in brief: as §1

IRAK-1-4 Inhibitor I = compound: C1COCCN1CCN2C3=CC=CC=C3N=C2NC(=O)C4=CC(=CC=C4)[N+](=O)[O-] [IRAK-1-4 Inhibitor I]
Method in brief: as §1

pinometostat = compound: CC(C)N(C[C@H]1O[C@@H](n2cnc3c(N)ncnc32)[C@H](O)[C@@H]1O)[C@H]1C[C@@H](CCc2nc3cc(C(C)(C)C)ccc3[nH]2)C1 [pinometostat]
Method in brief: as §1

[15] = compound: CC1=C(C2=C(C=C1)C(=O)C3=CC=CC=C3N2CCCN)C
Method in brief: as §1

Measured: log2 fold change

ITM2C (UniProt Q9NQX7)
UniProt Q9NQX7, sequence (Q9NQX7 whole entry, looked up): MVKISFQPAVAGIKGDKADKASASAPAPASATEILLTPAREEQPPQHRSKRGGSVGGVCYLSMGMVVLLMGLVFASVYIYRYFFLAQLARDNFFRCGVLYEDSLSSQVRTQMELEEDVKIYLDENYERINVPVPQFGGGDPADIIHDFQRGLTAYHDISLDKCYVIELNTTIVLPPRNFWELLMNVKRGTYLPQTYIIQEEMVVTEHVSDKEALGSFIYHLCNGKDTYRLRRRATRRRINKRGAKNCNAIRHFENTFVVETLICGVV
active: [10] -0.445
inactive: erlotinib -0.078 | [1] -0.019 | [2] 0.013 | [3] -0.297 | [4] -0.023 | [5] 0.062 | [6] -0.029 | [7] 0.052 | ibrutinib -0.069 | [8] -0.07 | ralimetinib -0.063 | [9] -0.186 | [11] 0.036 | [12] -0.368

METAP1D (UniProt Q6UB28)
UniProt Q6UB28, sequence (Q6UB28 whole entry, looked up): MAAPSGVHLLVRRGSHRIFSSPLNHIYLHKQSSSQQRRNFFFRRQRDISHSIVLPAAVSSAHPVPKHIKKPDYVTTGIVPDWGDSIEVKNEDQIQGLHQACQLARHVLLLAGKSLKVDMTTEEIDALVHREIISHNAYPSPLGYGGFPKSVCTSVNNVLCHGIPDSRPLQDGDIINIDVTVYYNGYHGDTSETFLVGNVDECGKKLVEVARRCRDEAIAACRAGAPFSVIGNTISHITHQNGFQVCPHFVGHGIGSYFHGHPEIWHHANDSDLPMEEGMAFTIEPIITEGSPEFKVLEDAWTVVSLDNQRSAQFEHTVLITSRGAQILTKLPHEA
inactive: erlotinib -0.061 | [1] -0.307 | [2] -0.02 | [3] 0.025 | [4] -0.004 | [5] -0.014 | [6] 0.005 | [7] -0.002 | [13] -0.018 | [14] 0.033 | IRAK-1-4 Inhibitor I -0.122 | ibrutinib 0.017 | [8] 0.084 | ralimetinib 0.01 | [9] -0.032 | [10] 0.094 | [11] 0.044 | pinometostat -0.003 | [12] 0.073 | [15] -0.024

IL10RB (UniProt Q08334)
inactive: erlotinib 0.05 | [1] -0.089 | [2] -0.106 | [3] 0.053 | [4] 0 | [5] -0.03 | [7] 0.029 | [13] 0.037 | [14] 0.075 | IRAK-1-4 Inhibitor I 0.027 | ibrutinib 0.079 | [8] 0.09 | [9] -0.09 | [10] 0.063 | pinometostat 0.04 | [12] -0.055 | [15] -0.089

LEPROT (UniProt O15243)
UniProt O15243, sequence (O15243 whole entry, looked up): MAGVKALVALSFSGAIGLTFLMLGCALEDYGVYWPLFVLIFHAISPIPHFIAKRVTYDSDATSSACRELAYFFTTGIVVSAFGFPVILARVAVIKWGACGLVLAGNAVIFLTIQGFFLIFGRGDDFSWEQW
inactive: erlotinib 0.06 | [1] 0.034 | [2] 0.081 | [3] 0.088 | [4] 0.119 | [7] -0.058 | [13] -0.011 | [14] 0.001 | [8] -0.037 | [9] 0.142 | [15] 0.092
active: [10] -0.777

LENG8 (UniProt Q96PV6)
UniProt Q96PV6, sequence (Q96PV6 whole entry, looked up): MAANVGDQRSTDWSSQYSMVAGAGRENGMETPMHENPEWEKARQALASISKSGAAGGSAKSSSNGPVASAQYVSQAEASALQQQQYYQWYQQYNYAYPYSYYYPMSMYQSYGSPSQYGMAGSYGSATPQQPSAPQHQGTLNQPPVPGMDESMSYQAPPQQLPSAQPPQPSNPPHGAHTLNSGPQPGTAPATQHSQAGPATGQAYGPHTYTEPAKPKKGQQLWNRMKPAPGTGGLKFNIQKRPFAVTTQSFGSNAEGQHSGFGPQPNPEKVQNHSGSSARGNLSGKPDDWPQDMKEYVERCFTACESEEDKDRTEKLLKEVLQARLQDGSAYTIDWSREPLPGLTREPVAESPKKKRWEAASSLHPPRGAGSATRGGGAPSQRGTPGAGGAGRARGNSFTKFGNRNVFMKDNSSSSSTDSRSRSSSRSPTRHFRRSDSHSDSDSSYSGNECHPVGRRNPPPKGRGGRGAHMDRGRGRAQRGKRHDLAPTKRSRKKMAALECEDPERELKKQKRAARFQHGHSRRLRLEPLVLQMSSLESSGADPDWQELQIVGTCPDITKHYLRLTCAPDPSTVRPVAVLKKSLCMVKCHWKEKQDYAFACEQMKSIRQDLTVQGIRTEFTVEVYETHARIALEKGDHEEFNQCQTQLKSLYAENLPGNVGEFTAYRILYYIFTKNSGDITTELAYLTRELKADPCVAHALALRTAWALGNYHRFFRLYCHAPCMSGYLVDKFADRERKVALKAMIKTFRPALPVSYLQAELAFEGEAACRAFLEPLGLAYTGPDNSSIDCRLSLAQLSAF
inactive: erlotinib -0.072 | [1] 0.133 | [2] 0.091 | [3] 0.108 | [4] -0.024 | [5] -0.037 | [6] -0.141 | [7] 0.096 | [13] 0.152 | [14] -0.229 | IRAK-1-4 Inhibitor I -0.122 | ibrutinib 0 | [8] -0.173 | ralimetinib -0.13 | [9] -0.389 | [11] 0.107 | pinometostat -0.071 | [12] 0.031 | [15] 0.15
active: [10] -0.646

ITIH4 (UniProt Q14624)
UniProt Q14624, sequence (Q14624 whole entry, looked up): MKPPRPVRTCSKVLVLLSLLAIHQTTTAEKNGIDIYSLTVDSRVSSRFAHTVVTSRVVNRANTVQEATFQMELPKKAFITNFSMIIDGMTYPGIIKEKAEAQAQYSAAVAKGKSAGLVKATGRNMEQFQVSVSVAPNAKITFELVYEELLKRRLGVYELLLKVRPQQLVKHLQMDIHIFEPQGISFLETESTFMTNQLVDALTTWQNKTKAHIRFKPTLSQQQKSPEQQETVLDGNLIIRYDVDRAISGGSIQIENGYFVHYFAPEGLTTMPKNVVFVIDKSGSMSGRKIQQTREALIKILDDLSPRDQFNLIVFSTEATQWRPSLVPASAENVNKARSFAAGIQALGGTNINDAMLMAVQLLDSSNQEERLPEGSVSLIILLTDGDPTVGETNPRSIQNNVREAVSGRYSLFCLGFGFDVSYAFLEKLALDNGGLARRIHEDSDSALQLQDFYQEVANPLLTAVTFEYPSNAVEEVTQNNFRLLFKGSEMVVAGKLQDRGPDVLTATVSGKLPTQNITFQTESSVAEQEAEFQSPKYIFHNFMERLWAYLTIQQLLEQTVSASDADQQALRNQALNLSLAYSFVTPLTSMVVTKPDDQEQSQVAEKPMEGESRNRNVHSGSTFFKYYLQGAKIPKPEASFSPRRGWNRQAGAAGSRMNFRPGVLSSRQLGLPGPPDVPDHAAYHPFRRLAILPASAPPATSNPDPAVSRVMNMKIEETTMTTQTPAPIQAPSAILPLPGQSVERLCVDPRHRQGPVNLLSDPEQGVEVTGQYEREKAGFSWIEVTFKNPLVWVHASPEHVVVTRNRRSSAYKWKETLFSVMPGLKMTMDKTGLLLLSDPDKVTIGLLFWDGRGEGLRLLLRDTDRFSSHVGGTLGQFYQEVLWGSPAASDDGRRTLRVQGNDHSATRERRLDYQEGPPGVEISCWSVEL
inactive: erlotinib -0.026 | [1] -0.072 | [2] 0.029 | [3] 0.091 | [4] 0.143 | [5] -0.039 | [6] 0.061 | [7] -0.06 | [13] -0.009 | [14] 0.079 | IRAK-1-4 Inhibitor I 0.043 | ibrutinib 0.147 | [8] 0.041 | ralimetinib -0.044 | [9] 0.17 | [10] 0.045 | [11] -0.113 | pinometostat -0.117 | [12] 0.251 | [15] -0.148

MAGED1 isoform 2 (UniProt Q9Y5V3)
inactive: erlotinib 0.024 | [1] 0.044 | [2] -0.311 | [3] -0.059 | [4] -0.064 | [7] -0.012 | [8] 0.03 | [9] -0.136 | [10] 0 | [12] 0.019

KLHL18 (UniProt O94889)
inactive: erlotinib -0.011 | [1] 0 | [2] 0.12 | [3] 0.022 | [4] 0.031 | [5] -0.02 | [6] -0.042 | [7] -0.085 | [13] -0.042 | [14] -0.026 | ibrutinib 0.082 | [8] 0.104 | ralimetinib 0.055 | [9] 0.006 | [10] -0.117 | [11] -0.111 | [12] 0.026 | [15] 0.088

MAP4 isoform 5 (UniProt P27816)
inactive: erlotinib 0.056 | [1] -0.214 | [2] 0.038 | [3] -0.067 | [4] -0.031 | [5] -0.116 | [6] -0.051 | [7] 0.152 | ibrutinib 0.076 | [8] 0.142 | ralimetinib -0.019 | [9] 0.052 | [10] 0.083 | [11] 0.014 | [12] 0.298

ITGA2B (UniProt P08514)
UniProt P08514, sequence (P08514 whole entry, looked up): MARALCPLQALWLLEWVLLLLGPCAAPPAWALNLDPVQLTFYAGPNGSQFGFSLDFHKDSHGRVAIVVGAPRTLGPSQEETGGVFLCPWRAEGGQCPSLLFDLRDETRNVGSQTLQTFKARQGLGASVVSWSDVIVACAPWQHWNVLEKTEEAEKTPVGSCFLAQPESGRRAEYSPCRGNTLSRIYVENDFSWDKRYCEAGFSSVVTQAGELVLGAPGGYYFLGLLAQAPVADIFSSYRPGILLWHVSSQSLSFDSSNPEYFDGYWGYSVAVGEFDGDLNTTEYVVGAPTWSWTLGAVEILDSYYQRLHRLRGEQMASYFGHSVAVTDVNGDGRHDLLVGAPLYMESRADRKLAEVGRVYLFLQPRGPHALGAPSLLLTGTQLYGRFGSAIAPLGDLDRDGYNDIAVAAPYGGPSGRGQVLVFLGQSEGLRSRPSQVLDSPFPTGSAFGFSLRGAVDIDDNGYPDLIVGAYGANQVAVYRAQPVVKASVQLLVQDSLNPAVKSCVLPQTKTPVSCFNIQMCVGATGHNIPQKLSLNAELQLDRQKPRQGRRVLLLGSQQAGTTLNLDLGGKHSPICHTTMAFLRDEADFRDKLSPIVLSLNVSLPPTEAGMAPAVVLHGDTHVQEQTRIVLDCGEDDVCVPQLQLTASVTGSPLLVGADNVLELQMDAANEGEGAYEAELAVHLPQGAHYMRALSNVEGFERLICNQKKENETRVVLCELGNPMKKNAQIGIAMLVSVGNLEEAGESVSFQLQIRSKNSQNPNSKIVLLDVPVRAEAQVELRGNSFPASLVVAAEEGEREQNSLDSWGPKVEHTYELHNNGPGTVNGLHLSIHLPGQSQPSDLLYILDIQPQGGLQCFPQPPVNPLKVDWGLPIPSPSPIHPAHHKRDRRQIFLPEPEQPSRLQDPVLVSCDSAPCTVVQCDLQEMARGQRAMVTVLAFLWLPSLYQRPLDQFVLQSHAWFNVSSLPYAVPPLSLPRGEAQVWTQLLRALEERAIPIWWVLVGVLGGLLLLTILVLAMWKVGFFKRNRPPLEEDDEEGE
inactive: erlotinib -0.046 | [1] -0.051 | [2] 0.023 | [3] 0.06 | [4] -0.023 | [6] 0 | [7] -0.133 | [13] 0.065 | [14] -0.13 | IRAK-1-4 Inhibitor I -0.045 | [8] -0.045 | ralimetinib 0.054 | [9] -0.172 | [10] 0.462 | [11] 0.026 | pinometostat -0.064 | [12] 0.099 | [15] -0.121

LGALS8 isoform 2 (UniProt O00214)
UniProt O00214, sequence (O00214 whole entry, looked up): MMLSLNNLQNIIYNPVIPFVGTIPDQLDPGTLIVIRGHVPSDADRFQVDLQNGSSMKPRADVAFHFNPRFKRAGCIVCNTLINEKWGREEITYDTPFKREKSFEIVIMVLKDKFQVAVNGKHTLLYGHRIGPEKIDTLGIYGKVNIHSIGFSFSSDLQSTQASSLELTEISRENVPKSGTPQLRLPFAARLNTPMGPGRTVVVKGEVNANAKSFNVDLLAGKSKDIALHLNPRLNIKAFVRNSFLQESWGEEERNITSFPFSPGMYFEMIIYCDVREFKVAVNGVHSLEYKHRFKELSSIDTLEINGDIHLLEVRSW
inactive: erlotinib -0.011 | [1] -0.034 | [2] -0.282 | [3] 0.062 | [4] -0.038 | [5] -0.059 | [7] 0.036 | [13] 0.043 | [14] 0.039 | IRAK-1-4 Inhibitor I -0.027 | ibrutinib -0.262 | [8] 0.049 | [9] 0.092 | [10] 0.123 | pinometostat 0.11 | [15] 0.096

MELK (UniProt Q14680)
active: [8] -0.84
inactive: erlotinib 0.067 | [1] -0.067 | [2] 0.018 | [3] 0.027 | [4] 0.033 | [5] 0.009 | [7] 0.031 | [13] -0.027 | [14] -0.086 | IRAK-1-4 Inhibitor I 0.021 | ibrutinib 0.032 | [9] -0.085 | [10] 0.092 | pinometostat 0.013 | [12] 0.337 | [15] 0.011

LUM (UniProt P51884)
inactive: erlotinib -0.147 | [1] -0.043 | [2] 0.095 | [3] 0.039 | [4] 0.063 | [6] -0.057 | [7] -0.068 | [13] 0.185 | [14] 0.307 | IRAK-1-4 Inhibitor I -0.038 | [8] 0.078 | ralimetinib -0.054 | [9] 0.263 | [10] 0.124 | [11] 0.023 | pinometostat -0.068 | [12] -0.151 | [15] -0.256

MAP4K5 (UniProt Q9Y4K4)
inactive: erlotinib -0.001 | [1] 0.057 | [2] 0.05 | [3] 0.051 | [4] 0.143 | [5] -0.025 | [6] -0.039 | [13] -0.083 | [14] 0.152 | IRAK-1-4 Inhibitor I -0.02 | ibrutinib 0.067 | ralimetinib -0.045 | [9] -0.057 | [10] -0.034 | [11] 0.034 | pinometostat -0.014 | [12] -0.046 | [15] -0.02
active: [8] -0.289

LPIN3 isoform 2 (UniProt Q9BQK8)
UniProt Q9BQK8, sequence (Q9BQK8 whole entry, looked up): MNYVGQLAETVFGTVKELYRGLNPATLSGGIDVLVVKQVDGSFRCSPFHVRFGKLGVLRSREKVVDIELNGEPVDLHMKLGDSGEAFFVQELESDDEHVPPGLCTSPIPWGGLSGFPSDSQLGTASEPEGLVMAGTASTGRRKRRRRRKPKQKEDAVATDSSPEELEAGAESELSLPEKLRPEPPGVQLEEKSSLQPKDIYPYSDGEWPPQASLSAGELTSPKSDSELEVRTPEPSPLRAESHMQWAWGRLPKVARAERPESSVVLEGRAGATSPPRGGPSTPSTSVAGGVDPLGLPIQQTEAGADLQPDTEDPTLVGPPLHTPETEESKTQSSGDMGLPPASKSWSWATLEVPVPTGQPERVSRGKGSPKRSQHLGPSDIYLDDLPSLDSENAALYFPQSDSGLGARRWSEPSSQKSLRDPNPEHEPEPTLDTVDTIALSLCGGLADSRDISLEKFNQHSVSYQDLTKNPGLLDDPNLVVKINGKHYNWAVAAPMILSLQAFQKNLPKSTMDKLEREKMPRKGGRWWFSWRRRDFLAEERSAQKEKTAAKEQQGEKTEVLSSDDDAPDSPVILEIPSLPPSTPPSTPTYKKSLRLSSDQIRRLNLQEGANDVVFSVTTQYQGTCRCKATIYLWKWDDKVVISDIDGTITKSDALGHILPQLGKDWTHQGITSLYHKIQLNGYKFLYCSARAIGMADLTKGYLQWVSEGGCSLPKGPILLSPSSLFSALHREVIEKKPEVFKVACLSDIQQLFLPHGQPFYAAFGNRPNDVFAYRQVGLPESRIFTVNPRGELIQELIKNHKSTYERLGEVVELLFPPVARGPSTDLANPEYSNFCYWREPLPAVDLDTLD
inactive: erlotinib 0.053 | [1] 0.062 | [2] 0.038 | [3] -0.045 | [4] 0.108 | [5] 0.022 | [6] -0.048 | [7] 0.022 | [13] 0.002 | [14] -0.014 | ibrutinib -0.041 | [8] -0.164 | ralimetinib -0.024 | [9] -0.14 | [10] 0.027 | [11] 0.073 | [12] -0.019 | [15] 0.099

MAP1LC3B2 (UniProt A6NCE7)
inactive: erlotinib 0.009 | [1] 0.093 | [2] 0.038 | [3] 0 | [4] -0.031 | [5] 0.052 | [6] 0.016 | [7] 0.083 | [13] -0.002 | [14] 0.036 | IRAK-1-4 Inhibitor I -0.002 | ibrutinib -0.053 | [8] -0.059 | ralimetinib -0.026 | [9] 0.008 | [10] -0.087 | [11] 0.009 | pinometostat -0.008 | [12] -0.041 | [15] -0.01

LYPLA2 (UniProt O95372)
UniProt O95372, sequence (O95372 whole entry, looked up): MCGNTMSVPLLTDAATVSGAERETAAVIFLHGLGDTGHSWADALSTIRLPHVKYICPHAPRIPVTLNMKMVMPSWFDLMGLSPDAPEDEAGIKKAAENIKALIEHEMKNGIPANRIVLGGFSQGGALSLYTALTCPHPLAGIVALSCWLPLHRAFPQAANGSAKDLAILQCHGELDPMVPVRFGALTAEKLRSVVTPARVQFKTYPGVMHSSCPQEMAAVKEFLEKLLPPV
inactive: erlotinib -0.008 | [1] 0.021 | [3] -0.01 | [4] 0.081 | [5] 0.097 | [6] 0.14 | [7] -0.016 | [13] -0.084 | [14] -0.122 | IRAK-1-4 Inhibitor I 0.062 | ibrutinib 0.003 | [8] -0.134 | ralimetinib -0.036 | [9] -0.106 | [10] -0.04 | [11] -0.056 | pinometostat -0.067 | [12] -0.021 | [15] 0.197
active: [2] 0.345
